Values joined by “and” are separate entries in the source; they are usually repeats but may differ in a detail not shown here. Equal values may be shown once. Active and inactive are the calls of the source. No rule for the calls is given here.
Molecular target: L-lactate dehydrogenase (Plasmodium falciparum (isolate CDC / Honduras)) (UniProt Q27743)
Assay: PfLDH activity inhibition – cell lysate, 3D7 strain, counter-screen for P. falciparum growth inhibition project (AID 2304);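 also: 0% = vehicle and 100% = reference inhibitor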
Conditions: P. falciparum 3D7 crude extract, LDH APAD/NBT absorbance; at 2 µM; stronger effect = higher value

Chain of L-lactate dehydrogenase (Plasmodium falciparum (isolate CDC / Honduras)) (Q27743 whole entry, looked up): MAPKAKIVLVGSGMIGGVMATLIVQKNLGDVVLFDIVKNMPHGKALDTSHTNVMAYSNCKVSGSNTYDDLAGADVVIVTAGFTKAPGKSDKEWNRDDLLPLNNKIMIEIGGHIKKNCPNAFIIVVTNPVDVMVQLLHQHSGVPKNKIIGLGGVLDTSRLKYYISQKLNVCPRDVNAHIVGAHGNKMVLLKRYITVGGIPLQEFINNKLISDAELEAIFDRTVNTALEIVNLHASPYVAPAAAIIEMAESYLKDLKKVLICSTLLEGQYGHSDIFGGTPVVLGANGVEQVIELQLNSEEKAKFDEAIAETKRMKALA

Q: With `O=C(/C=C/C=C/c1ccccc1)NC1CCC(CN2CCC(c3c[nH]c4ccccc34)CC2)CC1` (configuration not stated) as the compound, how does the inhibition read?
A: 7% (inactive)

Q: Which inhibition does the source give for `CN(c1cc(NC(=O)c2ccc(F)cc2)ccn1)C1CCN(Cc2ccc(C#N)cc2)CC1` here?
A: 2% (inactive)

Q: Which inhibition does the source give for `COc1cc(NCCCNC(=O)c2cn(Cc3ccccc3)c3ccccc23)nc2ccccc12` here?
A: 0% (inactive)

System: not listed separately
Assay: inhibition of 3D7 malaria parasite growth – strain 3D7 (AID 2306);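 also: 0% = DMSO wells and 100% = chloroquine plus artemisinin control wells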
Conditions: P. falciparum 3D7 erythrocytic growth, LDH absorbance, 72 h; at 2 µM; stronger effect = higher value

Q: With `CCCCC/C=C/C(=O)NC1CCC(CN2CCC(c3c[nH]c4ccccc34)CC2)CC1` (configuration not stated) as the compound, how does the growth inhibition read?
A: 87% (active)

Q: For `COc1ccc(O)c(CN2CCN(c3cc(C)ccc3C)CC2)c1`, which growth inhibition is on record?
A: 90% (active)

Q: Which growth inhibition does the source give for `CC[C@H]1CN2CC[C@H]1C[C@@H]2[C@@H](O)c1cc(Cl)nc2ccc(OC)cc12` here?
A: 98% (active)

Q: Which growth inhibition does the source give for `CC(Cc1ccc(Sc2ccccc2)cc1)NCC(O)c1cccc(C(F)(F)F)c1` (configuration not stated) here?
A: 99% (active)

Q: For `CC(C)CCNC(=O)c1cc(C(=O)c2cc(F)ccc2O)cn(CCC(C)C)c1=O`, which growth inhibition is on record?
A: 100% (active)

Q: Which growth inhibition does the source give for `O=C(/C=C/c1ccc(Cl)c(Cl)c1)N1CCC(CN2CCC(c3c[nH]c4ccc(O)cc34)CC2)CC1` here?
A: 101% (active)

Q: Which growth inhibition does the source give for `Oc1ccc2[nH]cc(C3=CCN(CCc4ccccc4)CC3)c2c1` here?
A: 96% (active)

Q: Which growth inhibition does the source give for `C/C=C1\CN2CC[C@H]1C[C@H]2[C@H](O)c1ccnc2ccc(O)cc12` here?
A: 98% (active)

Q: For `CC[C@H]1CN2CC[C@@H]1C[C@H]2[C@H](O)c1cc(N2CCC(N3CCCCC3)CC2)nc2ccc(OC)cc12`, which growth inhibition is on record?
A: 99% (active)

Q: With `S=C(NCC1CCCCC1)NC1CCC(CN2CCC(c3c[nH]c4ccccc34)CC2)CC1` (configuration not stated) as the compound, how does the growth inhibition read?
A: 88% (active)

Q: For `COc1cc(C=CC(=O)N2CCC(CN3CCC(c4c[nH]c5ccccc45)CC3)CC2)ccc1O`, which growth inhibition is on record?
A: 82% (active)

Q: Which growth inhibition does the source give for `CCOc1ccc2nccc([C@@H](O)[C@@H]3C[C@@H]4CCN3C[C@@H]4CC)c2c1` here?
A: 98% (active) and 99% (active)

Q: For `CC1(CCCCN2CC=C(c3c[nH]c4ccccc34)CC2)C(=O)Nc2ccccc21` (configuration not stated), which growth inhibition is on record?
A: 94% (active)

Q: Which growth inhibition does the source give for `CN1CC=C(c2c[nH]c3ccc(OC(=O)c4ccccc4)cc23)C1` here?
A: 96% (active)

Q: With `Cc1[nH]c2c(C)cc(NS(C)(=O)=O)cc2c1C1CCN(CC2CCN(C(=O)/C=C/c3ccc(Cl)c(Cl)c3)CC2)CC1` as the compound, how does the growth inhibition read?
A: 100% (active)

Q: For `COC(=O)c1ccc(CC(C)NCC(O)c2cccc(Cl)c2Cl)cc1` (configuration not stated), which growth inhibition is on record?
A: 98% (active)

Q: Which growth inhibition does the source give for `Oc1ccc(CN2CCN(CCOC(c3ccc(F)cc3)c3ccc(F)cc3)CC2)cc1Cl` here?
A: 96% (active)

Q: Which growth inhibition does the source give for `COC(=O)c1ccc(CC(C)NCC(O)c2ccc(F)c(Cl)c2)cc1` (configuration not stated) here?
A: 98% (active)

Q: Which growth inhibition does the source give for `O=C(C=Cc1ccccc1Br)NC1CCC(CN2CCC(c3c[nH]c4ccccc34)CC2)CC1` (configuration not stated) here?
A: 101% (active) and 102% (active)

Q: With `CC[C@H]1CN2CC[C@H]1C[C@H]2[C@H](O)c1cc(Cl)nc2ccc(OC)cc12` as the compound, how does the growth inhibition read?
A: 101% (active)

Q: With `CC(=O)C1(c2ccccc2)CCN(CCC2(c3ccc(Cl)c(Cl)c3)CN(C(=O)Nc3cccc(C(F)(F)F)c3)CCO2)CC1` (configuration not stated) as the compound, how does the growth inhibition read?
A: 95% (active)

Q: Which growth inhibition does the source give for `Cc1[nH]c2ccccc2c1C1=CCN(CCCCC23CCCc4cccc(c42)NC3=O)CC1` (configuration not stated) here?
A: 95% (active)

Q: Which growth inhibition does the source give for `Oc1ccc2[nH]cc(C3=CCN(Cc4ccccc4)CC3)c2c1` here?
A: 94% (active)

Q: Which growth inhibition does the source give for `CN1CC=C(c2c[nH]c3ccc(Sc4ccccc4)cc23)CC1` here?
A: 98% (active)

Q: Which growth inhibition does the source give for `OC(CNC1CCCCCC1)c1ccc(Cl)c(Cl)c1` (configuration not stated) here?
A: 99% (active)

Q: With `CC[C@H]1CN2CC[C@H]1C[C@H]2[C@H](O)c1cc(-c2cccc(F)c2)nc2ccc(OC)cc12` as the compound, how does the growth inhibition read?
A: 99% (active)

Q: For `COC(=O)c1ccc(CC(C)NCC(O)c2cccc(C(F)(F)F)c2)c(Cl)c1` (configuration not stated), which growth inhibition is on record?
A: 99% (active)

Q: For `Cc1ccc(CC(C)NCC(O)c2cccc(Br)c2)cc1` (configuration not stated), which growth inhibition is on record?
A: 99% (active)

Q: For `COc1ccc2[nH]cc(C3C[C@H]4CC[C@@H](C3)N4CCC3CCN(C(=O)/C=C/c4ccc(Cl)c(Cl)c4)CC3)c2c1` (some centres not stated), which growth inhibition is on record?
A: 101% (active)

Q: Which growth inhibition does the source give for `CCOC(C(=O)OCC1CCCN1C(C)C)(c1ccccc1)c1ccccc1` (configuration not stated) here?
A: 98% (active)

Q: For `CN(C)c1cccc(NC(=O)NC2N=C(c3ccccc3)c3ccccc3N(CC(=O)N(C)c3ccccc3)C2=O)c1` (configuration not stated), which growth inhibition is on record?
A: 99% (active)

Q: For `CC(=O)Nc1ccc2[nH]cc(C3CCN(CC4CCC(NC(=O)/C=C/c5ccc(Cl)c(Cl)c5)CC4)CC3)c2c1` (configuration not stated), which growth inhibition is on record?
A: 90% (active) and 100% (active)

Q: For `O=C(Cc1cc(=O)oc2cc(O)ccc12)NC1CCC(CN2CCC(c3c[nH]c4ccccc34)CC2)CC1` (configuration not stated), which growth inhibition is on record?
A: 96% (active)

Q: With `COc1ccc(CN2CCN(CCOC(c3ccccc3)c3ccccc3)CC2)c(O)c1` as the compound, how does the growth inhibition read?
A: 96% (active)

Source: PubChem BioAssay
